# Source: PubChem BioAssay
# The source made the active and inactive calls.
# Tests used:
# [1] = compounds binding Alexa647 anti-His antibody – biochemical, small-molecule microarray, 635 nm fluorescence, artefact control for SMM control protein annotation, primary screen (AID 1128); details: higher = more signal;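 note: score merges feature fluorescence with signal-to-noise for each printed compound spot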
# [2] = system: Human papillomavirus type 1a E7 protein (residues 1-88); assay: HPV1a E7 small-molecule binders, primary screen, biochemical, small-molecule microarray, residues 1-88, 635 nm (AID 1129); details: small-molecule microarray binding, fluorescence 635 nm; higher = more signal
# [3] = molecular target: Focal adhesion kinase 1 (Homo sapiens) (UniProt Q05397); assay: PTK2 protein binding on printed compound slides – biochemical, small-molecule microarray, 635/667 nm fluorescence, BSA, DTT, primary screen (AID 1130); details: 635 nm fluorescence, higher = more signal;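 note: composite of spot emission at 667 nm and signal to noise over triplicate slides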
# Chain of Focal adhesion kinase 1 (Homo sapiens) (Q05397 whole entry, looked up): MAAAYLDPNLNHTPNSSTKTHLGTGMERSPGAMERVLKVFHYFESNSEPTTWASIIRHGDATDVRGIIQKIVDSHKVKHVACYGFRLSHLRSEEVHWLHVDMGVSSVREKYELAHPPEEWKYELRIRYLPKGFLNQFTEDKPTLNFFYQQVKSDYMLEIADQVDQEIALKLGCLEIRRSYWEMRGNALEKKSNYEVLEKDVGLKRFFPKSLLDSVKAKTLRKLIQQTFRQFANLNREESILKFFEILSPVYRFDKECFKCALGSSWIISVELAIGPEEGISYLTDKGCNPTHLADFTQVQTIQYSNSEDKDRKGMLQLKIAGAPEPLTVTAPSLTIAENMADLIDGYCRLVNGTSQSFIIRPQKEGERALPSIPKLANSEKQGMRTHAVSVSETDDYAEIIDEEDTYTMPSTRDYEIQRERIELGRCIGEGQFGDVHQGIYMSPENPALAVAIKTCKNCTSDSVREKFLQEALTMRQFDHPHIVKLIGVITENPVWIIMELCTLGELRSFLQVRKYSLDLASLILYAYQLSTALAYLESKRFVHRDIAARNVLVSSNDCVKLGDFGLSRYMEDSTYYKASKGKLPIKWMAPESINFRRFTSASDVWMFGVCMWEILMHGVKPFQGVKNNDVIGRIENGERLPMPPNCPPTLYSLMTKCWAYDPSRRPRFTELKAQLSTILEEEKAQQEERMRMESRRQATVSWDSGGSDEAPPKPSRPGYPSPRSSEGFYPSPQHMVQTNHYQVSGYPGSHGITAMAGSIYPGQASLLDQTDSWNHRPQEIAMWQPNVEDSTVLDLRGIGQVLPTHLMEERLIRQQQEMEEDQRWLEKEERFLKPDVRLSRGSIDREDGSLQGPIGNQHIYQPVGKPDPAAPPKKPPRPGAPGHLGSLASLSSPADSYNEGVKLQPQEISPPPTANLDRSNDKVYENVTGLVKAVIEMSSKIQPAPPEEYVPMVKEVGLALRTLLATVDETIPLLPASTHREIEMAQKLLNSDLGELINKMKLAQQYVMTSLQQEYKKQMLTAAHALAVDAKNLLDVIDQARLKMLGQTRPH
# [4] = system: Fibrinogen (Alexa647-labelled); assay: Alexa647-fibrinogen binding to printed small molecules – biochemical, small-molecule microarray, 635/667 nm fluorescence, artefact control for SMM control-protein annotation, profiling panel (AID 1131); details: fibrinogen-A647 binding fluorescence, higher = more signal;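 note: z-score merges 667 nm fluorescence with per-spot signal-to-noise over triplicate slides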
# [5] = molecular target: Follistatin (Homo sapiens) (UniProt P19883); assay: FST protein binding to printed compounds – biochemical, small-molecule microarray, 635/667 nm fluorescence, primary screen (AID 1132); details: 635 nm fluorescence, higher = more signal
# Chain of Follistatin (Homo sapiens) (P19883 whole entry, looked up): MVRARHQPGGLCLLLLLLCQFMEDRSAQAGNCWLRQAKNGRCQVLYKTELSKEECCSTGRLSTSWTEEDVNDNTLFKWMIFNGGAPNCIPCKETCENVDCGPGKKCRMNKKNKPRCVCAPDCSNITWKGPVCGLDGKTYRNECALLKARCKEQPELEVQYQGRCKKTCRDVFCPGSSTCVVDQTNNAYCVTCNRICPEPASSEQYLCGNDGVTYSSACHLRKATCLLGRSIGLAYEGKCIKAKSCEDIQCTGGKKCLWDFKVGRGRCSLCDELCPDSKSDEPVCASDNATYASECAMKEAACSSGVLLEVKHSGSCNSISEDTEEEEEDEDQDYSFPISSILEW
# [6] = molecular target: Fibroblast growth factor 2 (Homo sapiens) (UniProt P09038); assay: basic fibroblast growth factor binding to printed compounds – biochemical, small-molecule microarray, 635/667 nm fluorescence, primary screen (AID 1133); details: FGF2, fluorescence 635/667, higher = more signal
# Chain of Fibroblast growth factor 2 (Homo sapiens) (P09038 whole entry, looked up): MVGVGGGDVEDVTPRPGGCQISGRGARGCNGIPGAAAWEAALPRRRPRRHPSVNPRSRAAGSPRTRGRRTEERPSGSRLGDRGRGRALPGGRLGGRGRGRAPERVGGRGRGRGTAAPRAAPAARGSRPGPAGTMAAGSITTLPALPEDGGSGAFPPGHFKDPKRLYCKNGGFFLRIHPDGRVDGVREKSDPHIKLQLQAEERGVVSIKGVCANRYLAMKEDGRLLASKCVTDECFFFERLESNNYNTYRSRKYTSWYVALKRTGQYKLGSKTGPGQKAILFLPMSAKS
# [7] = JC-1 mitochondrial potential readout, lung cancer cells – cell-based, A549, JC-1 fluorescence, basal, 24 h, 100 nL, profiling panel (AID 1138); details: higher = more signal;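 note: A549 lung adenocarcinoma cells under basal conditions with no added stimulus; test concentration not given here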
# Lefty1 = Lefty1 protein binding to printed compounds – biochemical, small-molecule microarray, 635/667 nm fluorescence, primary screen (AID 1139); details: fluorescence 635/667, higher = more signal
# [8] = system: wheat germ agglutinin (Triticum aestivum), Alexa647-labelled; assay: Alexa647-WGA lectin binding to printed small molecules – biochemical, small-molecule microarray, 635/667 nm fluorescence, artefact control for SMM control-protein annotation, profiling panel (AID 1140); details: WGA-A647 binding, 635 nm fluorescence, higher = more signal;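 note: score merges 667 nm feature emission with signal to noise over triplicate slides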
# [9] = molecular target: Luciferin 4-monooxygenase (Photinus pyralis) (UniProt P08659); assay: inhibition of purified Photinus pyralis luciferase – biochemical, luminescence, purified enzyme, 2006 set, primary screen (AID 1141); details: purified firefly luciferase, SteadyGlo luminescence, 30 min; higher = more signal, called active from +8 up or from −8 down;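 note: cell-free assay with purified firefly luciferase at 100 ng per well in PBS; test concentration not given here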
# Chain of Luciferin 4-monooxygenase (Photinus pyralis) (P08659 whole entry, looked up): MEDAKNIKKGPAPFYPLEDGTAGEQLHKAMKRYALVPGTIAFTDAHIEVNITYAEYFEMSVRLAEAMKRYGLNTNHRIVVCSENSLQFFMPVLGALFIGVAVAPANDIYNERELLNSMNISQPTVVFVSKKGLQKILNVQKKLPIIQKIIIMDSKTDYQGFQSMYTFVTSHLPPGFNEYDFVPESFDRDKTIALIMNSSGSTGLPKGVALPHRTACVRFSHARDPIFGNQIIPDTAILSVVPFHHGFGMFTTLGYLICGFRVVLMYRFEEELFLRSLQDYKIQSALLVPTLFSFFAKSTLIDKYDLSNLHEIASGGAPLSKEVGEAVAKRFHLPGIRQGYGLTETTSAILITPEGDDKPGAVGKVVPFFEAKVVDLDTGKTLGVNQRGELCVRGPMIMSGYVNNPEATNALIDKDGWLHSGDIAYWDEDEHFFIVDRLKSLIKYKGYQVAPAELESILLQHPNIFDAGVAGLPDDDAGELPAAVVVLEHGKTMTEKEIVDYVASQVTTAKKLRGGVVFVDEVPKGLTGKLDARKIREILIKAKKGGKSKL
SMILES,composite z-score [1],composite z-score [2],composite z-score [3],composite z-score [4],composite z-score [5],composite z-score [6],z-score [7],composite z-score (Lefty1),composite z-score [8],z-score [9]
C=C[C@@H](OC)[C@H](OC(=O)Nc1ccc(SC)cc1)c1ccc(OCCO)cc1,2.02,0.815,0.317,0.951,1.17,0.377,-1.48,0.545,0.653,-2.25 (inactive)
CCOC(=O)C[C@H]1[C@H](OC(=O)c2ccc(-c3ccccc3)cc2)[C@@H](NC(=O)Cc2ccc(OC)cc2)c2cc(OCCCO)ccc2N1C(=O)Cc1ccc(OC)cc1,-0.871,-0.0151,0.0348,0.15,0.0322,-0.0269,1.94,-0.289,0.175,-0.754 (inactive)
COCCCNC(=O)[C@@]1(c2ccc([N+](=O)[O-])cc2)CC(=O)N(CC23CC4CC(CC(C4)C2)C3)[C@@H]1c1ccc(CO)cc1I,1.77,0.892,0.0865,0.705,1.16,0.614,-0.189,-0.122,0.47,0.482 (inactive)
COC(=O)[C@@]1(Cc2ccccc2)[C@H]2c3cc(C(=O)N4CCCC4)n(CCSCCO)c3C[C@H]2CN1C(=O)c1ccccc1,2.38,1.21,0.776,0.975,0.337,0.101,0.451,0.0341,0.844,0.103 (inactive)
CCOC(=O)C[C@H]1[C@H](OC(=O)c2ccc(-c3ccccc3)cc2)[C@@H](NC(=O)CC(C)C)c2cc(OCCCO)ccc2N1C(=O)c1ccccc1,0.281,0.453,0.513,0.252,0.249,0.376,1.23,0.369,0.0794,-0.228 (inactive)
CCOC(=O)C1=CC[C@@H](c2ccccc2)N(S(=O)(=O)c2ccc(C)cc2)[C@H]1C=Cc1ccccc1,0.906,0.943,0.289,-0.181,-0.28,-0.463,2.17,-0.584,0.152,1.45 (inactive)
C=CCC(OC(C)=O)[C@@H]1[C@@H](N(Cc2ccc(-c3ccccc3)cc2)C(=O)c2ccc(C)cc2)c2cc(OCCCO)ccc2N1C(=O)Cc1ccc2ccccc2c1 (stereo not given in full),0.0102,-0.823,-0.0958,0.0701,0.37,-0.154,3.13,0.293,0.0607,-2.19 (inactive)
C=CCC(OC(C)=O)[C@@H]1[C@@H](N(Cc2cccc3ccccc23)C(=O)c2cccc3ccccc23)c2cc(OCCCO)ccc2N1C(=O)c1ccc2ccccc2c1 (stereo not given in full),0.279,0.18,-0.0836,0.0439,1.14,0.061,-0.348,0.11,-0.223,1.48 (inactive)
C=CCC(OC(C)=O)[C@@H]1[C@@H](N(Cc2ccc(-c3cccc(C(F)(F)F)c3)o2)C(=O)c2cccc3ccccc23)c2cc(OCCCO)ccc2N1C(=O)Cc1ccc(OC)cc1 (stereo not given in full),-0.0466,-1.02,-0.104,-0.765,0.998,-0.0117,-0.465,0.229,0.0854,0.638 (inactive)
COC(=O)[C@@]1(Cc2ccc(OC)cc2)[C@H]2c3cc(C(=O)N4CCCC4)n(Cc4cc(C)n(C)n4)c3C[C@H]2CN1C(=O)c1ccccc1,1.58,1.17,2.74,1.05,-0.326,-0.622,1.16,-0.801,1.33,0.769 (inactive)
CC(C)(C)OC(=O)CC[C@]12N=C(c3ccc(OCCCO)cc3)O[C@H]1c1ccccc1N(Cc1ccccc1)C2=O,1.6,1.13,0.56,0.758,1.35,1.4,3.04,0.457,0.477,-2.2 (inactive)
CN1C(=O)C2C(C1=O)C1C=C(CCCO)C2C(C2CC2)N1Cc1cc2c(cc1Br)OCO2 (stereo not given),2.92,0.788,0.481,0.919,0.4,0.0867,-0.401,0.317,0.555,-0.0255 (inactive)
O=C1O[C@H](c2ccccc2)[C@H](c2ccccc2)N2[C@H]1[C@@H](C(=O)N1CCCCCCC1)[C@]1(C(=O)Nc3ccc(C#CC4(O)CCCCCC4)cc31)[C@H]2c1ccccc1OCCO,2.25,1.35,3.94,0.713,1.62,0.121,0.589,1.92,1.71,1.03 (inactive)
CC(C)OC(=O)CC(=O)CC(O)c1ccc([N+](=O)[O-])cc1 (stereo not given),0.42,0.304,-0.0134,-0.434,-0.134,-0.404,0.276,-0.006,0.518,0.419 (inactive)
